Sampled rows, rich in hits. Any-hit rate of the full collection: about 3.4%.
GPR151 activ: activates the human receptor GPR151 | PathHunter beta-arrestin GPR151 cells, luminescence | AID 1508602 | Q8TDV0 | activation, % at 11.2 µM | actives 1% (n = 650,000); in the data active means activation above about 4.9%;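 further: 0% = median of compound wells and 100% = cells with positive control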
MITF inh: human MITF inhibition, primary screen; AlphaScreen MITF homodimerization, bead proximity signal; inhibition, % at 2.6 µM; actives 0.91% (n = 650,000); in the data active means inhibition above about 50%;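 further: 0% = vehicle wells with protein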
Target sequence (O75030 whole entry, looked up): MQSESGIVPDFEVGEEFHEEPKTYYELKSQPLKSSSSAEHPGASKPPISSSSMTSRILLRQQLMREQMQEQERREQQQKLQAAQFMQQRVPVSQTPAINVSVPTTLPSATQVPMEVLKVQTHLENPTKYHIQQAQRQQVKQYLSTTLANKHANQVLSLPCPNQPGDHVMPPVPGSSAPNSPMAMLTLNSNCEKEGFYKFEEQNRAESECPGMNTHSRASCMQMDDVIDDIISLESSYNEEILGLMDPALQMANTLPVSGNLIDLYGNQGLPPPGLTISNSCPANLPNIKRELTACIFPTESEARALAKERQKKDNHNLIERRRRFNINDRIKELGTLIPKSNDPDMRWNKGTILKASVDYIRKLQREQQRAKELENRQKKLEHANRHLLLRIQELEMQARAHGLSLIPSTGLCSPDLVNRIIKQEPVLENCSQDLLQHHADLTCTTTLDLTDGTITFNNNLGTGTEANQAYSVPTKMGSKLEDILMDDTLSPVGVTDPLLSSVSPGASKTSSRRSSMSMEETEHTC
FBW7 act: human FBW7 E3 ligase activation, primary screen. actives 0.13% (n = 650,000). AlphaScreen FBW7–phospho-cyclin E peptide binding, activator screen. normalized activity (activation), % at 26.1 µM; in the data active means normalized activity above about 1.9%;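 further: purified mutant Fbw7 with reduced substrate affinity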
TEAD-YAP inh: TEAD-YAP interaction inhibition; HEK-TIYL cells, TEAD-Gal4/YAP UAS-luciferase luminescence; inhibition, % at 9.12 µM; actives 1.4% (n = 640,000); AID 1259422; in the data active means inhibition above about 32%;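 further: 0% = median of test compound wells and 100% = reference inhibitor wells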
* hit, by the source's call; i = inactive.

SMILES	GPR151 activ	MITF inh	FBW7 act	TEAD-YAP inh
CN(C)c1ccc(/C=C/c2cc(C(C)(C)C)nc(C(C)(C)C)c2)cc1	0.0	-10.6	-0.2	3.5
Cc1cccc2cc(-c3nc4ccccc4[nH]3)c(=O)oc12	0.2	12.1	0.2	-42.9
CCNc1nc(NCC)nc(N/N=C/c2ccc(OC)c(OCc3ccccc3)c2)n1	-1.9	1.4	-0.3	10.1
COc1ccc(-n2ncc3c(N4CCCCC4)ncnc32)cc1	-7.9	12.2	0.4	90.8*
COCCn1c(C)cc(C(=O)COC(=O)c2cccc(Oc3ccccc3)c2)c1C	-0.5	0.2	-0.2	-13.2
Cn1cc(CNC(=O)CN2Cc3ccccc3OC(c3ccccc3)C2)cn1 (stereo not drawn)	1.7	1.2	0.1	7.1
O=C(COC(=O)c1ccc2c(c1)C(=O)N(c1cccc(Cl)c1)C2=O)c1ccc([N+](=O)[O-])cc1	-0.1	1.1	0.5	3.0
COc1ccc(OC)c(-n2cnc3cc(C(=O)NCc4ccccc4Cl)ccc32)c1	-0.6	1.7	0.1	-0.3
CC(=O)N(Cc1ccc(F)cc1)C1=C(NCc2ccccc2)C(=O)c2ccccc2C1=O	-2.9	3.8	-0.2	59.0*
COc1ccc(-c2cc(C(F)(F)F)c3nc(OC(C)C(C)=O)oc3n2)cc1OC (stereo not drawn)	1.5	-1.2	0.0	80.8*
CC(=O)NC1CCN(C(=O)Nc2ccccc2)CC1	3.5	14.7	2.1*	6.6
Cn1cc(C(=O)NCc2ccccc2Cl)c2ccccc2c1=O	-0.7	-4.4	-0.1	14.7
CN1CCN(CCCOc2ccc(C#N)cc2)CC1	0.1	2.3	-0.1	12.8
Clc1ccc(-n2ncc3c(N4CCCCCC4)ncnc32)cc1	3.7	-6.0	-0.1	90.5*
CCN1C(=O)CC(C(=O)Nc2ccc(Cl)cc2)SC1=Nc1ccc(OC)cc1 (stereo not drawn)	1.7	0.5	0.2	37.7*
CCc1nn2cc(-c3ccc(F)cc3)nc2s1	-10.0	9.2	0.2	39.6*
Cc1c(Cl)sn(-c2ccc(Cl)cc2)c1=O	2.2	-2.0	-0.1	40.3*
FC(F)(F)c1cccc(CNc2nc(Nc3nccc4ccccc34)nc3c2ncn3-c2ccsc2)c1	0.9	-3.2	0.2	32.1*
CCOc1nc(NC(=O)NC(=O)c2cccc(F)c2)nc(-c2ccccc2)n1	-0.5	-11.7	-0.1	-12.3
CCOc1cc(/C=C2/C(=N)N3N=C(CC(C)C)SC3=NC2=O)ccc1OCCOc1ccccc1C	-0.3	2.6	-0.2	21.8
O=C(N/N=C/c1cccc(Br)c1)C(=O)Nc1cccc(C(=O)O)c1	0.5	2.2	-0.2	-0.3
CCN=C1NN=C(c2ccc(C)cc2)CS1	1.3	7.5	-0.3	73.4*
CS(=O)(=O)c1ccc(Sc2nc3ccccc3s2)c([N+](=O)[O-])c1	0.2	4.5	-0.1	64.4*
CCOC(=O)/C(C#N)=C/c1c(Oc2ccc(Cl)c(C)c2)nc2ccccn2c1=O	0.2	16.2	0.1	8.9
O=C1C(Cl)=C(Cl)C(=O)N1c1ccc(I)cc1	-0.7	24.0	0.4	7.0
SMILES	GPR151 activ	MITF inh	FBW7 act	TEAD-YAP inh
CC1CCC(C(C)C)C(OC(=O)c2cc([N+](=O)[O-])ccc2Cl)C1 (stereo not drawn)	3.5	-5.4	5.5*	2.8
CC(C)(C)c1ccc(NC(=O)c2cnc3ccccn23)cc1	-0.7	20.6	0.8	54.7*
O=C(c1ccncc1)N1CCN(S(=O)(=O)c2ccccc2[N+](=O)[O-])CC1	-0.9	18.4	0.0	10.9
O=C(Nc1cc(-c2ccccc2Oc2ccc(F)cc2)ccn1)C1CCOC1 (stereo not drawn)	3.3	22.2	1.2	25.6
CN(C)c1ccc(C2(C)Oc3ccccc3C(=O)N2c2ccccc2)cc1 (stereo not drawn)	2.4	2.4	-0.5	5.7
Cc1[nH]nc2c1C(c1ccc(Br)cc1)C1=C(CC(C)(C)CC1=O)N2 (stereo not drawn)	0.6	8.3	0.1	2.6
Nc1nc2ccccc2n1C(=O)c1ccc(Cl)cc1	-7.6	0.6	-0.5	70.7*
O=C(CSc1nnc(-c2ccccn2)n1-c1ccccc1Cl)Nc1nccs1	-0.1	-1.6	0.0	58.9*
COc1cc(NC(=O)c2ccnc(-c3cccc(N)c3)c2)cc(OC)c1OC	-1.5	28.5	0.0	-4.2
O=C(Cn1nc(-c2ccc(F)cc2)ccc1=O)Nc1cccnc1	-0.8	-0.6	0.2	1.6
CC(=O)c1cccc(-c2cnc3ccc(NCc4cccs4)nn23)c1	-0.5	-0.5	-0.1	7.3
O=c1[nH]c(/C=C\c2ccc(O)c(O)c2)nc(O)c1[N+](=O)[O-]	-0.9	85.1*	1.0	1.7
CC(Nc1cccc2ccccc12)C(=O)N/N=C/c1cc([N+](=O)[O-])ccc1O (stereo not drawn)	1.5	24.1	0.0	67.4*
CC(C)(C)c1nnc(Nc2ccccc2Cl)[nH]c1=O	0.1	-1.4	-0.1	-0.3
CCN(Cc1ccccc1)S(=O)(=O)c1cc(C(=O)Nc2ccc(F)c(F)c2)ccc1F	0.6	11.2	0.1	59.2*
O=C(N/N=C/c1cc(I)ccc1O)c1ccccc1O	0.5	-10.5	-0.3	67.0*
O=C(Cn1cncn1)N/N=C/c1ccc(Br)cc1	3.2	2.0	0.0	-3.1
COc1ccc(-c2nc(NCCc3ccc(O)cc3)c3ncn(-c4ccccc4)c3n2)cn1	4.4	-4.1	0.0	47.4*
CCCOC(=O)CSC1=C(C#N)C(c2cccc(Cl)c2)CC(=O)N1 (stereo not drawn)	0.4	1.6	0.2	62.4*
CCCC(=O)NC(c1ccccc1OC)c1ccc2cccnc2c1O (stereo not drawn)	-1.2	33.7	-1.9	76.2*
CCNc1nc(NCC)n2c(SCC(=O)c3ccc(OC)cc3)nnc2n1	1.4	-6.4	0.0	-1.5
COc1ccc(C)cc1S(=O)(=O)N1CCCC(C(N)=O)C1 (stereo not drawn)	0.1	6.3	0.0	1.2
CC(C)N(CCNc1cc(Nc2ccc3ncccc3c2)ncn1)C(C)C	-0.5	4.9	0.6	-1.6
Cc1cc(NC2CC2)nc(N2CCN(c3ccccn3)CC2)n1	1.9	5.9	0.0	-11.3
COc1ccc(CCNC(=O)C(=O)NCc2ccco2)cc1	1.2	13.5	0.9	34.3*
SMILES	GPR151 activ	MITF inh	FBW7 act	TEAD-YAP inh
CCOC(=O)c1[nH]c2c(c1C)C(=O)CC(c1ccccc1)C2 (stereo not drawn)	0.5	-10.3	0.2	47.0*
COc1cccc(/C=N/Nc2ncnc(N)c2[N+](=O)[O-])c1OC	-6.0	18.4	-0.2	46.1*
Cc1ccc(CS(=O)Cc2ccc(C(=O)N3CCN(c4ccccc4)CC3)o2)cc1 (stereo not drawn)	-0.8	10.8	0.7	16.7
COc1ccc(OC)c(C2C(C(C)=O)=C(O)C(=O)N2CC#N)c1 (stereo not drawn)	0.7	-8.7	-0.6	-4.7
Oc1ccc(Nc2nccn3c(-c4ccsc4)cnc23)cc1	-0.7	-5.6	0.0	37.0*
Cc1ccc(-c2cc(C(=O)N/N=C/c3cc(Br)ccc3O)n[nH]2)o1	2.4	27.0	-0.2	44.6*
N#CN=C(N)c1sc2nc(-c3cccs3)cc(C(F)(F)F)c2c1N	-0.9	-9.9	0.4	4.7
CCOc1ccc2nc(N3CCC(C(=O)O)CC3)sc2c1	0.8	-1.4	-0.3	58.0*
O=C(CCl)N(C1CC1)C1CCS(=O)(=O)C1 (stereo not drawn)	0.6	-10.2	0.0	54.2*
